Screening data deposited in PubChem BioAssay by National Center for Advancing Translational Sciences (NCATS).
HT1080NT lethal = kills 2HG-producing HT-1080-NT fibrosarcoma cells | 360,000 compounds, 1.6% hits | Potency, µM (doses to about 46.1 µM), without a hit: at the highest dose activity, negative = less viability, hits mostly cytotoxic | HT-1080-NT fibrosarcoma viability, CellTiter-Glo ATP luminescence, 48 h | AID 686970;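 note: NT is the 2HG producing partner of a matched IDH1 knockdown line; potency is the fitted concentration of half-maximal effect; 0% = DMSO-treated cells and -100% = media-only wells without cells; nearly all actives have a fitted effect of over 55% in size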
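Compounds were tested in concentration-response format on HT-1080-NT cells for 48 hours at 37 degrees C. Cell viability came from CellTiter-Glo luminescence; curves were classified by r2, response magnitude and activity.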
IL-1B inflam inh = inflammasome signaling inhibition, IL-1 beta readout. THP-1 LPS/ATP IL-1B secretion, AlphaLISA, 16 h; hits give low values. activity change, % at 57.5 µM. 360,000 compounds, 4.7% hits. AID 743279; in the data active = activity change below about -50%; inconclusive = mostly about -30% to -49%
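THP-1 cells pretreated 1 hr with compounds (up to 57.5 uM final), then stimulated with LPS (250 ng/mL final) plus ATP (1.25 mM final); secreted IL-1B measured by AlphaLISA after 16 hr, decreased signal indicating inhibition.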
KB-3-1 cytotox = KB-3-1 parental cell cytotoxicity; 400,000 compounds, 1.4% hits; Potency, µM (doses to about 46.1 µM), most hits filed as cytotoxic; KB-3-1 viability, CellTiter-Glo ATP luminescence, 72 h; note: potency is the fitted concentration of half-maximal effect; nearly all actives have a fitted effect of over 60% in size
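Screening of KB-3-1 cells (DMEM, 10% FBS, phenol-red free) ran from lowest to highest compound concentration; after 72 h at 37 °C viability was read luminescently and curves fitted.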
HT1080 IDH1KD tx = kills HT-1080 cells with IDH1 knockdown; Potency, µM (titrated, usually from 46.1 µM), for inactives: at the highest dose activity, negative = toxicity, hits mostly cytotoxic; 360,000 compounds, 2% hits; HT-1080 IDH1 knockdown viability, ATP luminescence, 48 h; AID 686971;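 note: potency is the fitted concentration of half-maximal effect; 0% = DMSO wells and -100% = cell-free medium wells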
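Knockdown cells (IDH1KD HT-1080) received compounds 2 h after plating at 750 cells/well and were kept 48 h at 37 °C in 5% FBS RPMI. A CellTiter-Glo luminescence read gave % activity for curve fitting.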
KB-V1 cytotox = KB-V1 MDR subline cytotoxicity | 400,000 compounds, 3.4% hits | Potency, µM (series often up to 46.1 µM), actives largely listed as cytotoxic | KB-V1 MDR cells viability, CellTiter-Glo, 72 h; note: potency is the fitted concentration of half-maximal effect; nearly all actives have a fitted effect of over 60% in size
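Cytotoxicity toward P-gp-expressing KB-V1 cells was determined as loss of CellTiter-Glo luminescence after 72 h at 37 degrees C. Compounds were tested in quantitative HTS format across a concentration range, with curves fitted to normalized data.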
The depositor's hits bear a star; i = inactive; u = inconclusive; x = not tested or not shown. Only some compounds are listed: those with a hit (about 8.8% of all), similar ones and a draw of the others. Unless noted, calls come from the whole dose curve; as a rule, active = well fitted curve in the direction sought with a large enough effect; inconclusive = small, poorly fitted or top-dose-only effect, or another doubt; inactive = no such curve, though single readings can be large; an effect the other way counts as inactive or inconclusive. Unless noted, % is set by controls: 0 for no effect and ±100 for the full control effect.

SMILES | HT1080NT lethal | IL-1B inflam inh | KB-3-1 cytotox | HT1080 IDH1KD tx | KB-V1 cytotox
Nc1nc(-c2ccc(NC(=O)c3ccco3)cc2)cs1 | 7.3µM* | 2 | i | 16µM* | i
O=C(OC1CCOC1=O)C1CCN(S(=O)(=O)c2c(Cl)cccc2Cl)CC1 (stereo not given) | -3% | u | i | -4% | i
COCc1cc(=O)[nH]c(Nc2nc3ccccc3o2)n1 | -28% | 54 | 7.1µM* | u | i
COc1cccc(NC(=S)NCc2cccs2)c1 | 2% | 1 | i | 3% | i
Cc1ccc(S(=O)(=O)Nc2ccc3c(c2)nc(CCN2CCCCC2)n3C)cc1 | -26% | -92* | i | u | i
Cc1cc(C)cc(NC(=O)Cn2nnc(C(=O)NCc3ccc4c(c3)OCO4)c2N)c1 | 18µM* | 64 | i | u | i
CCn1ccc2cc(S(=O)(=O)N3CCCN(C(=O)Nc4cccc(Cl)c4)CC3)ccc21 | x | x | u | x | 10µM*
CCS(=O)(=O)c1ccc(O)c(NC(=O)Nc2ccccc2)c1 | -4% | 12 | i | -4% | i
CCOc1cc(C2Nc3ccccc3C(=O)N2Cc2ccco2)ccc1OCc1ccccc1Cl (stereo not given) | x | x | i | x | i
CCOC(=O)CNC(=S)N(Cc1ccc(C)cc1)Cc1ccc(C)o1 | 0% | -55* | i | -4% | 16µM*
CCOc1ccc(N2C(=O)CNC2=S)cc1 | 5% | 5 | i | 6% | i
CC(C)C(=O)NC(c1cccs1)c1cc([N+](=O)[O-])c2cccnc2c1O (stereo not given) | u | -13 | u | 7.3µM* | u
CNc1c2cccc(C)c2nc2c(C(=O)NCCN(C)C)cccc12 | u | -117* | 0.29µM* | 7.3µM* | u
Cc1cccc(C)c1OCC(O)CN (stereo not given) | 6% | -59* | i | 11% | i
O=C(Nc1cc(Cl)cc(Cl)c1)c1ccc(Cn2c(=O)[nH]c3ccsc3c2=O)cc1 | 15% | u | 16µM* | 4% | i
COc1ccc(NC(=O)COC(=O)Cn2cnc3ccccc32)cc1 | -2% | 0 | i | -1% | i
CC1CCCCN1C(=O)CSc1nnc(-c2cccnc2)n1C1CCCCC1 (stereo not given) | 12% | -14 | i | 5% | 15µM*
O=C(CSc1oc(-c2cccs2)nc1S(=O)(=O)c1ccccc1)NC1CCCCC1 | -19% | -1 | i | -27% | 3.7µM*
COc1ccc(-c2noc(C3CCCN(C(=O)c4ccc(C)cc4)C3)n2)cc1 (stereo not given) | u | -70* | i | 16µM* | i
COc1ccc(OC)c(NC(=O)c2ccc(-c3cccs3)cc2)c1 | 2% | -10 | i | 5% | i
C/C(=N\O)c1cc(Cl)cc(Cl)c1O | u | -83* | i | -27% | i
O=C(NC1CCCCC1)c1ccc(COCC(F)(F)F)o1 | -2% | 1 | i | 2% | i
COC(=O)c1ccc(COc2cc([N+](=O)[O-])cc3cccnc23)o1 | -13% | 0 | i | -14% | i
Cc1cc(C)cc(-n2c3ccc(NC(=O)Cc4cccc5ccccc45)cc3c(=O)n2C)c1 | u | 0 | 5.2µM* | 2.1µM* | u
O=C(O)c1ccc(-n2ccnc2)c([N+](=O)[O-])c1 | 17% | -14 | i | 13% | u
COc1ccc(CCNC(=O)c2c(C)nc3ccccn23)cc1OC | -1% | 8 | i | -5% | i
CC1(C(=O)NS(=O)(=O)c2ccc(Cl)cc2)CCN1C(=O)c1ccccc1CCc1ccccc1 (stereo not given) | -20% | -3 | i | -29% | i
O=C(Nc1ccc(-c2csc(Nc3ccccc3)n2)cc1)c1cc([N+](=O)[O-])cc(C(F)(F)F)c1 | 1% | 88 | 15µM* | -16% | u
